Our source for the activation values is PubChem BioAssay AID1509 (The Scripps Research Institute Molecular Screening Center, 2009).

In all, about 220,000 compounds went through this assay and about 770 (0.35%) were called active. Only a selection was taken, and actives are over-represented in it overall. A number with no mark means an inactive call. Cut-off read from the data, not from the text of the source: active = activation above about 11%; inactive = the rest.

Sphingosine 1-phosphate receptor 4 (Homo sapiens), sequence (O95977 whole entry, looked up): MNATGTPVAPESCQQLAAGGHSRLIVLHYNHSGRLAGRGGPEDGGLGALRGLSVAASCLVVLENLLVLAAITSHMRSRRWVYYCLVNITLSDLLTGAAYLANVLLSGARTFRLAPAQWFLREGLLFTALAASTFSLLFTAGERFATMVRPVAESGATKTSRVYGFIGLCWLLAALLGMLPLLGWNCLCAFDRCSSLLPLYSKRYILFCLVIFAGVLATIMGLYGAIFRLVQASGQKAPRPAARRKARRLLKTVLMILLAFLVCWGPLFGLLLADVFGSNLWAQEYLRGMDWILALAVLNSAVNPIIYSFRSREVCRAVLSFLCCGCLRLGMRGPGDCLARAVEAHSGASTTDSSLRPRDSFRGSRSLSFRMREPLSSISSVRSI

The experiment has as its target Sphingosine 1-phosphate receptor 4 (Homo sapiens) (UniProt O95977). Kind of experiment: S1P4 receptor agonists, primary screen, cell-based (AID 1509).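 Note: 0% = DMSO vehicle and 100% = reference agonist.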 The conditions noted are these: S1P4-expressing cell line, agonist reporter assay; at 4.98 µM; active compounds read high. (Reporter assays use an easily measured gene product as a stand-in for the process of interest.)
In the case of `CC(C)N(CC#CCC1(O)c2ccccc2-c2ccccc21)C(C)C`, the activation is 16.1% (active).

Regarding `O=c1[nH]c(CN2CC=C(c3ccccc3)CC2)nc2scc(-c3cccs3)c12`, the activation was 0.84%. For `O=c1[nH]c(=O)n(-c2ccc(F)cc2)c(O)c1C=NCCN1CCCCC1` the value was 0.64%; for `Cc1cccc(-n2c(O)c(C=NC34CN5CN(CN(C5)C3)C4)c(=O)[nH]c2=O)c1`, -0.41%; for `NCC(O)c1ccc(O)cc1` (stereo not given), 1.71%.
